Here are results for 13 molecules from PubChem BioAssay.

The nature of assay [1]: viability loss in pontine glioma line – cell-based, SU-DIPG-XXV, MIPE5.0, CellTiter-Glo, qHTS, dose response (AID 1347065; cut-off not given, nearly all actives have AC50 up to about 26 µM;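 note: cells exposed to compound for 48 hours before ATP readout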). To be noted: CellTiter-Glo ATP luminescence. In general terms: ATP-based viability assays read luminescence as a measure of living cells.
The nature of assay [2]: JHH-DIPG-1 glioma cell viability, MIPE5.0 library, CellTiter-Glo luminescence, qHTS (AID 1347067; cut-off not given, nearly all actives have AC50 up to about 26 µM;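 note: cells exposed to compound for 48 hours before readout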). The settings on record: JHH-DIPG-1 glioma viability, CellTiter-Glo ATP luminescence.
A short description of assay [3]: sensitizers of A549 cells to miR-34 induction, primary screen, imaging, A549 dox-inducible miR-34, nuclei and caspase counts (AID 1347080;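 active = compounds whose cell count with miR-34 switched on is under 0.7 times the count with it off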). To be noted: A549 miR-34 inducible, Hoechst nuclei count, 48 h.
Assay [4] in a line: survival rescue of mitochondrial mutant cells in low glucose, primary screen, MELAS cybrids, Rieske KO mouse fibroblasts, CellTiter-Glo (AID 1508586).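 Note: z relative to plate mean and SD of compound and empty wells.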
In assay [5] the target is NAD(+) hydrolase SARM1 (Homo sapiens) (UniProt Q6SZW1). Briefly: SARM1 TIR NADase inhibitors, cell lysate, NAD-Glo luminescence (AID 1508614;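 active = compound whose remaining NAD level is above about 45 nM, limit read from the data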;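 note: higher remaining NAD means stronger inhibition of SARM1 NADase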). To be noted: SAM-TIR HEK293T lysate NADase, at 1 µM, stronger effect = higher value.
Sequence of NAD(+) hydrolase SARM1 (Homo sapiens) (Q6SZW1 whole entry, looked up, the tested form may be a part): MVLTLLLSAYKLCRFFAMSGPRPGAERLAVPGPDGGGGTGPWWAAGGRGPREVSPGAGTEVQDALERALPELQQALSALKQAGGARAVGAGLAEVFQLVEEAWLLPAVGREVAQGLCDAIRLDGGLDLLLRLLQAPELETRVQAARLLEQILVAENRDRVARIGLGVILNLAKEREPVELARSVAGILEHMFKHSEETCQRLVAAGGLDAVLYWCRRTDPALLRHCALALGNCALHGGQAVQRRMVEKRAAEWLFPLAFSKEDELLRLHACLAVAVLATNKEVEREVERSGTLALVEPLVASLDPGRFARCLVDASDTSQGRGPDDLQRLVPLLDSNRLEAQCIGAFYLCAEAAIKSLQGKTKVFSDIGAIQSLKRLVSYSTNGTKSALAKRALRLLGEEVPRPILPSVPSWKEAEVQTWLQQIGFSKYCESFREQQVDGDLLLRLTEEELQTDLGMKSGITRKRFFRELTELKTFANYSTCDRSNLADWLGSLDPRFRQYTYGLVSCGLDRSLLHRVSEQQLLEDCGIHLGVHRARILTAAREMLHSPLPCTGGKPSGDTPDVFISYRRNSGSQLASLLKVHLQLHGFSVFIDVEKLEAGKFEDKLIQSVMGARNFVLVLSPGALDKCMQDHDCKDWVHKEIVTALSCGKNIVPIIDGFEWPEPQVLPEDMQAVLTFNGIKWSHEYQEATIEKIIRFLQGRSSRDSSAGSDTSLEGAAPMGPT
The target in assay [6] is Mitogen-activated protein kinase 7 (Homo sapiens) (UniProt Q13164). In words: ERK5 transactivation activators in reporter cells, primary screen, cell-based, HTS (AID 1508626;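 active = luciferase signal above three times the same-plate solvent-only control wells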;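 note: luciferase driven by Gal4-ERK5 fusion binding five Gal4 sites before minimal TATA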). The settings on record: HeLa Gal4-ERK5 transactivation, 18 h, at 5 µM, stronger effect = higher value.
Sequence of Mitogen-activated protein kinase 7 (Homo sapiens) (Q13164 whole entry, looked up, the tested form may be a part): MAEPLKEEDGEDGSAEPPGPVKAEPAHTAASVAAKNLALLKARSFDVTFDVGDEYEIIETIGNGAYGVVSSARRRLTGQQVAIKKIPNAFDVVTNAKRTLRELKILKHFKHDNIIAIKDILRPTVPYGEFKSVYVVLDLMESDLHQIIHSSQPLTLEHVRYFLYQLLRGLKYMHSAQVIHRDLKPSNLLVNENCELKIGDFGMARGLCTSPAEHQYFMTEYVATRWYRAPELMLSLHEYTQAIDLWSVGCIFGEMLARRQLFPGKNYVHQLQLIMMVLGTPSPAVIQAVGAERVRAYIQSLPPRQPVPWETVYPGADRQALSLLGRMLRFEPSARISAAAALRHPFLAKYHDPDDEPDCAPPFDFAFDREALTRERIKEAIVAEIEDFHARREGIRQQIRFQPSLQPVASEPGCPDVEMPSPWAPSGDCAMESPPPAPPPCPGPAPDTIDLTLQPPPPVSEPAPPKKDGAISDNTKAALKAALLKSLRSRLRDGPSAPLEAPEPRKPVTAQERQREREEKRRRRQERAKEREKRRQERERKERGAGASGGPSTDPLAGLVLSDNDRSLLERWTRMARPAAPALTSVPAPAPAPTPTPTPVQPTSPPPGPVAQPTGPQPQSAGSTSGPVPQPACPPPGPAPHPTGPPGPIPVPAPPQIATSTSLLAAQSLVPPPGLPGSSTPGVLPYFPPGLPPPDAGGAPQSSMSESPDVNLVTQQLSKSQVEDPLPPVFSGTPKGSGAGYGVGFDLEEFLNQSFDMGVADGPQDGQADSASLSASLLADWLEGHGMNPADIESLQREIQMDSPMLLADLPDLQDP
Assay [7] can be described thus: viability rescue of complex I mutant cybrids, primary screen, cell-based, galactose medium, ATP luminescence (AID 1645843;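 active = z-score of at least 1.8 in each of two replicates, scored against plate mean and spread of sample wells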;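 note: positive z means more ATP and so rescue of galactose-driven cybrid death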). To be noted: complex I mutant cybrid cells, 72 h, stronger effect = higher value.
A short description of assay [8]: SU-DIPG-XXV glioma cell viability, MIPE5.0 library, qHTS (AID 1347068; cut-off not given, nearly all actives have IC50 up to about 30 µM;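 for IC50: cells exposed to compound for 48 hours before viability readout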). On the technique in general: qHTS replaces the single test concentration by a dilution series.
Assay [9] is described as follows: phospholipid biosynthesis inhibitors in animal cells, primary screen, cell-based, LOPAC library, screen 4 (AID 1347384; call rule not given here). The settings on record: phospholipid biosynthesis inhibition screen, at 10 µM.
Assay [10] can be described thus: SU-DIPG-VI glioma cell viability, MIPE4.0 library, CellTiter-Glo luminescence, qHTS (AID 1347066; cut-off not given, nearly all actives have AC50 up to about 30 µM;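 note: cells exposed to compound for 48 hours before readout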). To be noted: CellTiter-Glo ATP luminescence.
Assay [11] is described as follows: inhibitors of Cryptococcus chitosan production, flow cytometry, Cibacron Brilliant Red staining (AID 1347148; call rule not given here;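 note: compound exposure lasted three days at 37 degrees C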). To be noted: Cryptococcus neoformans chitosan, stronger effect = lower value; at 10 µM unless noted. In general terms: A flow cytometer gives signals particle by particle.
Setting [12] is: stronger effect = lower value, cell number ratio, induced over uninduced.
Where [13] appears, read: measured here: relative caspase fold change +Dox/-Dox.
The mark [14] stands for this setting: measured here: total cells with miR-34 induction, stronger effect = lower value.
The mark [15] stands for this setting: measured here: total cells without miR-34 induction.
[16] abbreviates: MELAS cybrid survival, CellTiter-Glo 48 h, stronger effect = higher value.
[17] abbreviates: Rieske KO mouse fibroblast survival, CellTiter-Glo 72 h.

In general, AC50 refers to the concentration giving half of the maximal activity seen. One may read the IC50 as the concentration needed to halve the response being measured.

“And” between values parts separate entries of the source, which are not always exact repeats. Equal values may be shown once. Results filed as inconclusive are left out. The source made the active and inactive calls.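 Rule for the calls, unless noted: active = mean z-score across replicates of 1.96 or higher in either the MELAS or the Rieske mutant cell line; inactive = the rest.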

On to `CO[C@@]12[C@H](COC(N)=O)C3=C(C(=O)C(C)=C(N)C3=O)N1C[C@@H]1N[C@@H]12`, for which the AC50 in [1] was 9.34 µM (active); in [2], 3.32 µM (active). For the same molecule, the fold change in assay [3] (setting [12]) was 1.21 (inactive) and 1.12 (inactive); in assay [3] (setting [13]), 0.667 and 0.791. For the same molecule, the cell count in assay [3] (setting [14]) is 1280 and 1220; in assay [3] (setting [15]) it was 1060 and 1090. Besides, the z-score in assay [4] (setting [16]) is -0.241 (inactive); in assay [4] (setting [17]), -1.21; in assay [7] it was -1.99 (inactive). Also, the remaining NAD in [5] was 10 nM (inactive). The luciferase signal in assay [6] was 44 AU (inactive).
Consider `CC(C)COCC(CN(Cc1ccccc1)c1ccccc1)N1CCCC1` (stereo not drawn), for which the concentration at half-maximal activity (AC50) in assay [1] and in assay [2] was 18.6 µM (active) in each case. Further, in assay [8], the IC50 was 16.6 µM (active). For the same molecule, in [9], the molecule was classed as inactive. Further, the z-score in assay [4] (setting [16]) was -1.13 (inactive) and -0.882 (inactive); in assay [4] (setting [17]), -0.167 and 0.23; in [7] it was -0.24 (inactive) and -2.13 (inactive). The remaining NAD in assay [5] is 10 nM (inactive). Further, the luciferase signal in assay [6] is 280 AU (inactive).
On to `O=c1[nH]c(=O)n([C@H]2C[C@H](O)[C@@H](CO)O2)cc1F`, for which the call in assay [1] and in assay [8] was inactive. The fold change was 1.03 (inactive) in assay [3] (setting [12]) and 0.977 in [3] (setting [13]). In addition, the results for the cell count in assay [3] (setting [14]) and in assay [3] (setting [15]) were 4160 and 4020, respectively. For the same molecule, the z-score is -1.41 (inactive) and 0.996 (inactive) in assay [4] (setting [16]); 1.5 and -0.252 in [4] (setting [17]); 1.93 (active) in assay [7]. Besides, the remaining NAD in assay [5] is 10 nM (inactive). For the same molecule, the luciferase signal in [6] is 12 AU (inactive).
As to `Clc1ccc(C(c2ccccc2Cl)C(Cl)Cl)cc1` (stereo not drawn), the AC50 in [10] is 23.5 µM (active); in assay [2] it was 20.9 µM (active). Besides, the fold change was 1.02 (inactive) and 0.901 (inactive) and 0.92 (inactive) in [3] (setting [12]); 1.69 and 0.413 and 1.68 in [3] (setting [13]). The cell count in [3] (setting [14]) was 9100 and 8310 and 10700; in assay [3] (setting [15]), 8890 and 9220 and 11600. Moreover, in [9], the outcome was inactive. Besides, the z-score in [4] (setting [16]) is -0.255 (inactive) and -0.0992 (inactive); in assay [4] (setting [17]) it was 0.722 and 0.331; in assay [7], -1.24 (inactive). The remaining NAD in assay [5] is 10 nM (inactive). Moreover, in assay [6], the luciferase signal is 56 AU (inactive).
In the case of `COc1ccc2[nH]cc(CCNC(C)=O)c2c1`, the call in assay [10], in assay [2], in [8] and in assay [9] was inactive. The z-score in [4] (setting [16]) is -0.429 (inactive) and 0.313 (inactive) and -0.146 (inactive); in assay [4] (setting [17]) it was -0.494 and 0.0961 and -0.273; in assay [7], 0.52 (inactive) and 0.205 (inactive) and 0.655 (inactive). The luciferase signal in [6] is 68 AU (inactive).
Consider `CC1=CC(=O)c2ccccc2C1=O`, for which the values for the concentration at half-maximal activity (AC50) in assay [10] and in [2] were 8.33 µM (active) and 33.2 µM (active), respectively. The outcome in assay [8] was inactive. Moreover, the fold change was 1.24 (inactive) and 1.04 (inactive) and 1.27 (inactive) in assay [3] (setting [12]); 0.813 and 0.493 and 0.646 in assay [3] (setting [13]). Moreover, the cell count was 1500 and 4940 and 494 in assay [3] (setting [14]); 1210 and 4760 and 388 in assay [3] (setting [15]). The z-score in assay [4] (setting [16]) is -0.194 (inactive); in assay [4] (setting [17]), -1.25. Further, the remaining NAD in assay [5] was 10 nM (inactive). Moreover, the luciferase signal in assay [6] is 128 AU (inactive).
With `CC(C)(C)NC(=O)[C@H]1CC[C@H]2[C@@H]3CC[C@H]4NC(=O)C=C[C@]4(C)[C@H]3CC[C@]12C`, the result in [10], in assay [2] and in [8] was inactive. For the same molecule, the fold change in assay [3] (setting [12]) is 0.927 (inactive) and 0.774 (inactive); in assay [3] (setting [13]), 1.11 and 2.31. Also, the cell count is 8640 and 8130 in assay [3] (setting [14]); 9320 and 10500 in assay [3] (setting [15]). The z-score in assay [4] (setting [16]) was 0.136 (inactive) and 0.187 (inactive); in assay [4] (setting [17]), 0.621 and 0.926; in assay [7], 0.465 (inactive). The remaining NAD in assay [5] was 10 nM (inactive).
`C#CCN[C@@H]1CCc2ccccc21`: the result in assay [10], in assay [2] and in [8] was inactive. Moreover, the values for the fold change in [3] (setting [12]) and in assay [3] (setting [13]) were 0.9 (inactive) and 0.614, respectively. The results for the cell count in [3] (setting [14]) and in assay [3] (setting [15]) were 8560 and 9500, respectively. Moreover, the z-score is -0.17 (inactive) in assay [4] (setting [16]) and 0.336 in assay [4] (setting [17]). For the same molecule, the remaining NAD in assay [5] is 10 nM (inactive).
For the molecule `Nc1nc(N)nc(-c2cc(Cl)ccc2Cl)n1`, the molecule was called inactive in [10], in assay [2] and in assay [8]. Moreover, the z-score is -0.19 (inactive) and -0.868 (inactive) and 0.283 (inactive) in [4] (setting [16]); 0.166 and -0.512 and 0.352 in assay [4] (setting [17]); 0.88 (inactive) and -0.09 (inactive) and 0.54 (inactive) in [7]. The remaining NAD in assay [5] is 10 nM (inactive).
As to `C#C[C@]1(O)CC[C@H]2[C@@H]3[C@H](C)CC4=C(CCC(=O)C4)[C@H]3CC[C@@]21C`, the result in assay [1] and in [8] was inactive. Moreover, the fold change in assay [3] (setting [12]) was 0.908 (inactive) and 0.883 (inactive); in [3] (setting [13]), 0.948 and 1.2. The cell count is 5910 and 8230 in assay [3] (setting [14]); 6510 and 9320 in assay [3] (setting [15]). For the same molecule, the z-score is 0.727 (inactive) and 0.175 (inactive) in assay [4] (setting [16]); 0.291 and -0.0373 in assay [4] (setting [17]); -0.015 (inactive) in assay [7]. For the same molecule, in assay [5], the remaining NAD was 10 nM (inactive).
Consider `COc1ncnc(NS(=O)(=O)c2ccc(N)cc2)c1OC`, for which the molecule was called inactive in assay [10], in assay [2] and in assay [8]. For the same molecule, the fold change in assay [3] (setting [12]) was 0.905 (inactive) and 0.917 (inactive) and 0.89 (inactive); in assay [3] (setting [13]), 0.874 and 2.12 and 1.28. For the same molecule, the cell count was 9490 and 11800 and 9350 in assay [3] (setting [14]); 10500 and 12900 in assay [3] (setting [15]). Moreover, the z-score in assay [4] (setting [16]) is 0.681 (inactive) and -0.67 (inactive); in assay [4] (setting [17]) it was 0.678 and -1.38; in [7], -0.18 (inactive). In addition, in assay [5], the remaining NAD was 10 nM (inactive).
For the molecule `CCCCOc1ccc(CC(=O)NO)cc1`, the outcome in assay [1] and in assay [8] was inactive. Also, the fold change is 0.904 (inactive) and 0.891 (inactive) in assay [3] (setting [12]); 1.17 and 0.62 in [3] (setting [13]). In addition, the cell count in [3] (setting [14]) was 7500 and 10000; in assay [3] (setting [15]) it was 8290 and 11200. The z-score is -0.309 (inactive) and 0.359 (inactive) in [4] (setting [16]); 0.677 and -0.599 in assay [4] (setting [17]). The remaining NAD in assay [5] was 10 nM (inactive). Moreover, the luciferase signal in [6] is 44 AU (inactive).
Take `COc1cc(/C=C/C(=O)CC(=O)/C=C/c2ccc(O)c(OC)c2)ccc1O`: the AC50 in assay [1] is 20.9 µM (active). Moreover, the fold change is 0.955 (inactive) in assay [3] (setting [12]) and 1.47 in [3] (setting [13]). The cell count was found to be 6170 in assay [3] (setting [14]) and 6460 in [3] (setting [15]). In addition, the fold fluorescence in assay [11] was 8.92 [at 135.7 µM] (inactive). Moreover, the luciferase signal in assay [6] was 44 AU (inactive).
